Screening data as filed in PubChem BioAssay.
NS1 function inh: inhibitors of influenza NS1 protein function. Potency, µM (highest dose often 46.1 µM), for the others: top-dose activity, positive = more growth. 270,000 tested, 0.4% active; calls by dose curve; further: potency means the concentration at half of the fitted maximal effect; actives are rising curves; nearly all actives have a fitted effect of over 50% in size
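OD600 was taken as the measure of yeast growth restored by compound in an NS1-expressing S. cerevisiae strain. Cells had been washed out of glucose medium and diluted 1:100 into galactose -URA medium, pH 6.0.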
Pf growth 48h: inhibits P. falciparum growth in the first generation, 48 h; Potency, µM (top dose mostly 28.7 µM), for inactives: at the highest dose activity change, negative = inhibition, most hits filed as inhibitors; P. falciparum luciferase growth in erythrocytes, 48 h; 310,000 tested, 5.9% active; further: potency means the concentration at half of the fitted maximal effect; on the % scale 0 is the no-effect control and ±100 the full control effect
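Parasite viability was followed by luminescence of a genomically integrated firefly luciferase. Cultures held 0.1% parasitemia at 2% hematocrit (final), incubated under 5% CO2 at 37 C.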
Giardia FBPA inh: blocks Giardia fructose-bisphosphate aldolase activity | Potency, µM (top dose mostly 59.6 µM), without a hit: at the top dose activity, negative = inhibition, hits mostly inhibitors | A8B2U2 | 290,000 tested, 0.71% active | AID 2451 | purified Giardia FBPA; further: potency means the concentration at half of the fitted maximal effect; on the % scale 0 is the no-effect control and ±100 the full control effect; nearly all actives have a fitted effect of over 55% in size
Target sequence (A8B2U2 whole entry, looked up): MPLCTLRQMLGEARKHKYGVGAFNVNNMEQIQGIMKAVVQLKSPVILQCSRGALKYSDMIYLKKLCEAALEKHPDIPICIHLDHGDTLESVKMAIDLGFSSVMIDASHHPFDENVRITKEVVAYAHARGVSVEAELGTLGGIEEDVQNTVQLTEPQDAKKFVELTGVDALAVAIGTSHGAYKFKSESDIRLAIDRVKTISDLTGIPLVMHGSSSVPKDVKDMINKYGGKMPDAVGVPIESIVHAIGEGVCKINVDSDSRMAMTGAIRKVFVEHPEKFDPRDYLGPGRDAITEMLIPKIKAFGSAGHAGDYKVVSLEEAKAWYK
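Giardia FBPA (40 nM reagent) was preincubated 10 min at RT with compound (up to 57.5 uM final), then substrate plus GAPDH/TPI/NAD/arsenate coupling system with diaphorase/resazurin was added; resorufin fluorescence (525/598 nm) was read after 20 min.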
Cycloheximide cs: counter-screen hit for Shiga toxin inhibitors, cycloheximide; 300,000 tested, 12% active; cell reporter, cycloheximide protein synthesis inhibition counterscreen; max response, %; in the data active means max response mostly above about 13%, no sharp cut-off; inactive means mostly below about 14%; further: read at 38.3 µM for the half of the compounds with a filed dose; 0% is about no effect
Pf growth 96h: P. falciparum growth inhibition at 96 hours | P. falciparum luciferase reporter growth, 96 h | 320,000 tested, 6.9% active | Potency, µM (highest dose often 28.7 µM), for inactives: top-dose activity change, negative = inhibition, most hits filed as inhibitors; further: potency means the concentration at half of the fitted maximal effect; on the % scale 0 is the no-effect control and ±100 the full control effect
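96 h incubation, 37 C, 5% CO2, of luciferase-reporter P. falciparum-infected RBCs (2% hematocrit, 0.05% parasitemia final) with test compounds; endpoint luminescence.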
Shiga toxin inh: Shiga toxin inhibition; 290,000 tested, 9.2% active; inhibition, % at 38.7 µM; Vero cells, Shiga toxin protein synthesis inhibition reporter; in the data active means inhibition mostly above about 28%, no sharp cut-off; inactive means mostly below about 43%; further: 0% is about no effect
An asterisk follows results filed as active; ? = inconclusive; · = no result given. Rows were chosen to be rich in hits. Some 21% of all compounds tested hit in one or more screens of this group. Unless noted, the call rests on the fitted dose curve; in most records, active means well fitted curve in the direction sought with a large enough effect; inconclusive means small, poorly fitted or top-dose-only effect, or another doubt; inactive means no such curve, though single readings can be large; an effect the other way counts as inactive or inconclusive.

SMILES	NS1 function inh	Pf growth 48h	Giardia FBPA inh	Cycloheximide cs	Pf growth 96h	Shiga toxin inh
COc1cccc(C(=O)CN2CCN(S(=O)(=O)c3cccc([N+](=O)[O-])c3)CC2)c1	0.3%	-2.2%	-10.9%	1.9	0.415µM*	-4.0
S=C(NCCc1ccccn1)Nc1ccccc1Cl	3.2%	16.7%	-26.1%	10.5	-19.8%	22.3
Cc1ccc(S(=O)(=O)N2CCN(C(=O)c3cc(C4CC4)nc4c3cnn4C(C)C)CC2)cc1	·	13.1µM*	·	·	2.62µM*	·
NS(=O)(=O)c1ccc(NC(=O)/C=C/c2ccc3c(c2)OCO3)cc1	·	20.7%	-0.8%	5.1	30.9%	18.0
O=C(NCCc1ccc(Cl)cc1)c1ccc2ccccc2n1	-16.9%	24.5%	-19.8%	21.9*	38.0%	69.8*
Cc1ccc(NC(=O)CCC(=O)N2CCOc3ccccc32)c(Cl)c1	-7.5%	38.0%	-4.8%	10.7*	-28.5%	16.9*
CCn1c(CSc2nc3ccccc3n2C)nc2ccccc21	-81.0%	?	-17.3%	5.0	-42.4%	-5.2
COc1ccc(NC(=S)N2CCN(c3ncccn3)CC2)c(OC)c1	-0.9%	7.0%	?	4.7	9.5%	11.5
C/C=C/C1=CC(=O)C[C@H](c2ccc(Cl)cc2)C1	·	27.8%	·	·	49.0%	·
O=[N+]([O-])c1ccc(S(=O)(=O)Nc2nc(-c3ccccc3)cs2)cc1	24.7%	25.4%	?	-1.3	6.57µM*	-6.5
O=C(NCCN1CCOCC1)c1cc(-c2ccc(Br)cc2)on1	-3.1%	59.1%	-2.1%	10.8	0.9%	11.1
Cc1ccc2nc(C)n(-c3ccc(F)cc3)c(=O)c2c1	1.5%	15.5%	8.5%	2.8	-9.5%	21.4
Cc1ccc2c(c1)[C@H]1[C@H](CO2)[C@H](c2ccccc2)[C@]2(C)C(=O)Nc3cc(Cl)ccc3C(=O)N12	·	8.28µM*	·	·	9.28µM*	·
COc1cccc(C(C(=O)NC2CCCCC2)N(CCN2CCOCC2)C(=O)C2COc3ccccc3O2)c1 (centres undefined)	2.7%	-29.9%	-0.3%	-1.8	0.1%	-3.2
c1ccc(CN2CCN(C(c3ccccc3)c3nnnn3Cc3ccccc3)CC2)cc1 (centres undefined)	5.3%	?	1.0%	-1.4	32.2%	-4.0
Cc1ccc(NC(=O)CC2S/C(=N/c3nccs3)N(C)C2=O)c(C)c1 (centres undefined)	1.3%	·	0.6%	4.3	?	-12.3
CCN1CCN(C(CNC(=O)c2ccc3c(c2)OCO3)c2cccnc2)CC1 (centres undefined)	-19.5%	32.8%	5.8%	20.3*	69.7%	33.4
COc1cc(C2NC(=O)N(C)C(C)=C2C(=O)OCc2ccccc2)cc(Br)c1O (centres undefined)	-1.1%	-4.5%	-2.2%	-0.9	-1.8%	0.8
CCCC(=NC(C)CC)C1=C(O)CC(c2ccccc2)CC1=O (centres undefined)	-61.6%	2.94µM*	-0.8%	1.4	?	-5.0
CN1C(=O)C(=Cc2c(OCc3cnc(Cl)s3)ccc3ccccc23)C(=O)N(C)C1=O	7.2%	36.8%	?	53.1*	25.9%	82.5*
COc1ccc(NC2=C(NC(C)=O)C(=O)c3ccccc3C2=O)cc1	0.3%	?	?	6.8	-0.9%	25.0
COc1cc(-c2[nH]ncc2CN2CCc3sccc3C2)cc(OC)c1OC	3.5%	?	-12.0%	-3.1	-0.8%	-13.9
O=C(Cc1ccc(S(=O)(=O)N2CCCC2)s1)N1CCN(c2ccccc2)CC1	·	-8.2%	-0.9%	10.9	?	30.9
CCN1C(=NCCCOC(C)C)N[C@@H](CCc2ccccc2)[C@H](C(=O)NCCCOC(C)C)[C@H]1C	1.5%	4.65µM*	-11.8%	-2.9	4.65µM*	-5.8
CC1CCCCC1NC(=O)/C(C#N)=C/c1ccc2c(c1)OCCO2 (centres undefined)	3.5%	?	-1.4%	13.7	?	38.6*
SMILES	NS1 function inh	Pf growth 48h	Giardia FBPA inh	Cycloheximide cs	Pf growth 96h	Shiga toxin inh
CCN(CC)S(=O)(=O)c1cc(NC(=O)C(C)Nc2ccccc2N2CCOCC2)ccc1C (centres undefined)	·	?	-9.3%	3.5	7.38µM*	35.9
CSc1ncccc1C(=O)N1CCN(S(=O)(=O)c2ccc(C)cc2)CC1	8.4%	5.6%	-5.9%	-11.1	4.6%	-2.6
CCn1nc(C)c(CN2CCc3c([nH]c4ccccc34)C2c2ccc(F)c(OC)c2)c1C (centres undefined)	-7.1%	2.62µM*	-13.0%	16.5*	?	19.4
COc1ccc(NC(=O)CNC(c2ccccc2)c2ccccc2)cc1Cl	-50.4%	0.0%	-4.5%	-4.3	0.0%	-4.5
CCCCNC(=O)CSc1nnc(Cc2ccc(Cl)c(Cl)c2)c(=O)[nH]1	17.1%	44.2%	-7.6%	-5.1	34.0%	-8.9
Cn1cc(-c2nc3cncnc3n(Cc3ccc(F)cc3)c2=O)c2ccccc21	·	·	-2.6%	·	·	·
Cc1cc(C)cc(NC(=O)C(OC(=O)c2ccc(NC(=O)CC#N)cc2)c2ccccc2)c1 (centres undefined)	·	10.4µM*	·	·	10.4µM*	·
O=C(NCCCNC(=O)c1ccco1)c1cccc(F)c1	18.1%	1.4%	-9.4%	3.2	14.7%	-19.3
Cc1ccc(-n2c(-c3cnccn3)n[nH]c2=S)c(Br)c1	1.3%	0.7%	-18.3%	8.4	-25.2%	-4.1
O=S(=O)(/C(=C/c1ccc(C(F)(F)F)cc1)c1nc2ccccc2[nH]1)c1ccccc1	-16.1%	4.15µM*	-3.3%	-2.3	1.65µM*	-6.3
O=C(CNC(=O)c1ccccc1)N/N=C/c1ccc([N+](=O)[O-])s1	·	?	1.8%	20.1	4.15µM*	12.4
O=C(CNC(=O)c1ccccc1)N/N=C/c1cccs1	1.2%	43.7%	2.2%	-1.2	?	29.8
COc1ccc(/C=C2\SC(N)=NC2=O)cc1Br	4.5%	-8.0%	-9.5%	19.2*	?	·
COc1cccc(CNC2CCCc3ccccc32)c1OC (centres undefined)	·	-8.6%	?	-4.9	2.94µM*	-12.0
Cc1ccc(N2CC(C(=O)N3CCCCCC3)CC2=O)cc1 (centres undefined)	8.5%	7.5%	·	11.4	?	-10.9
COc1ccc2[nH]c(C(=O)NCCCn3ccnc3)cc2c1	0.3%	?	-2.2%	-2.1	?	-4.6
CC(=O)c1ccccc1OCCOc1ncnc2sccc12	·	?	-6.1%	15.6*	?	36.5*
COc1ccccc1CNC(=O)C(=O)NCCC1CCCCN1S(=O)(=O)c1ccc(C)cc1 (centres undefined)	·	11.7µM*	·	·	?	·
NNC(=O)c1ccc2ccccc2n1	·	32.5%	-10.8%	5.1	65.3%	30.2
Cc1cc(NCc2ccccn2)ccc1Br	-30.8%	102.0%	·	34.1*	209.5%	73.8*
CC1(C)Cc2c(c(N3CCOCC3)nc3snc(NC(=O)c4ccccc4)c23)CO1	-5.9%	·	7.8%	-2.4	8.28µM*	-6.8
